Screens as filed in PubChem BioAssay.
Shown are actives, neighbours in structure and some others; about 19% of the full set was active somewhere.
TDP1 cell noCPT: qHTS for Inhibitors of human tyrosyl-DNA phosphodiesterase 1 (TDP1): qHTS in cells in absence of CPT; DT40 Tdp1-/- hTDP1 cells, no CPT, ATP luminescence, 48 h; Potency, µM (series often up to 46.2 µM), usual class: inhibitors; 420,000 compounds, 15% hits; AID 686978, 2013; note: nearly all actives have a fitted effect of over 55% in size
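No-CPT arm: Tdp1-/-;hTDP1 DT40 cells (400/well) plus compounds, incubated ≥48 hr at 37 °C. Readout CellTiter-Glo luminescence.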
Gal4-VP16 FLuc: VP16 counterscreen qHTS for inhibitors of ROR gamma transcriptional activity. Drosophila S2 Gal4-VP16 UAS-luciferase, luminescence, 20 h. Potency, µM (series often up to 53.6 µM), most hits filed as inhibitors. 310,000 compounds, 3.5% hits. AID 2546, 2010;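 note: Gal4-VP16 expression switched on by copper sulfate through the metallothionein promoter; nearly all actives have a fitted effect of over 50% in size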
RORgamma inh: qHTS for inhibitors of ROR gamma transcriptional activity | Nuclear receptor ROR-gamma (Mus musculus), P51450 | Drosophila S2 Gal4-RORgamma UAS-luciferase reporter, 20 h | Potency, µM (top dose mostly 53.6 µM), actives largely listed as inhibitors | 310,000 compounds, 5.4% hits | AID 2551, 2010; note: nearly all actives have a fitted effect of over 60% in size
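Luciferase reporter read in Schneider cells carrying Gal4-RORγ (mouse) and UAS-Photinus luciferase; cells given compound 1 h before 700 uM copper sulfate induction, then incubated 20 h at ambient temperature.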
TDP1 cell CPT: qHTS for Inhibitors of human tyrosyl-DNA phosphodiesterase 1 (TDP1): qHTS in cells in presence of CPT. chicken DT40 Tdp1-/-;hTDP1 cells + 20 nM CPT, ATP luminescence, 48 h. AID 686979, 2013. 420,000 compounds, 12% hits. Potency, µM (highest dose often 46.2 µM), usual class: inhibitors; note: nearly all actives have a fitted effect of over 55% in size
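Chicken DT40 Tdp1-/- cells stably complemented with human TDP1 were seeded at 400 cells/well in medium containing 20 nM camptothecin, exposed to pin-transferred compounds, and grown at 37 °C for at least 48 hr. Viability was read as ATP luminescence.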
TDP1 block: qHTS Assay for Inhibitors of Tyrosyl-DNA Phosphodiesterase (TDP1); 350,000 compounds, 0.28% hits; Potency, µM (doses to about 130 µM), usual class: inhibitors; Tyrosyl-DNA phosphodiesterase 1 (Homo sapiens), Q9NUW8; recombinant TDP1, AlphaScreen DNA substrate cleavage; note: nearly all actives have a fitted effect of over 40% in size
Target sequence (Q9NUW8 whole entry, looked up): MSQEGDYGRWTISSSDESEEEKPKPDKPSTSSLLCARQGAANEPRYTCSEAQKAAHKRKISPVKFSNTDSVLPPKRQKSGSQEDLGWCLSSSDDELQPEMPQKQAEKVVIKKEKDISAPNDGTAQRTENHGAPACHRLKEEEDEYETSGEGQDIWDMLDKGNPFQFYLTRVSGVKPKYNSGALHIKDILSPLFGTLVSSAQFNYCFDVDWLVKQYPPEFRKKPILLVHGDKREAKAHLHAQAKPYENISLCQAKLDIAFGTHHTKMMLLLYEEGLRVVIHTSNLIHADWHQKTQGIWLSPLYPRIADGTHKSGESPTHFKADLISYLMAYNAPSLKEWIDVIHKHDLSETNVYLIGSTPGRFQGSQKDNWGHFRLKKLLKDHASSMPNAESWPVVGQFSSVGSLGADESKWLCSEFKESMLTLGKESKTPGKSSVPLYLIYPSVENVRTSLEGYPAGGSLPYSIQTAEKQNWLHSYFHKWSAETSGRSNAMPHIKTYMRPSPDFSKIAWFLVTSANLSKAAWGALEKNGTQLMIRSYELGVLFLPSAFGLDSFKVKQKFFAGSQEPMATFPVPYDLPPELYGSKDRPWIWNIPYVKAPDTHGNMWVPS
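AlphaScreen read-out: signal falls as enzyme removes the 3' tyrosine-FITC from a 5'-biotinylated DNA oligo (15 nM, 5 min, RT). Enzyme was E. coli-made recombinant Tdp1 at 1 nM, exposed to compound for 15 min beforehand; beads 10 ug/ml, 10 min.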
Numbers stand for hits; - = inactive; ? = inconclusive; . = not tested or not shown; [ ] = dose if it differs, or a comment. Calls come from the whole dose curve; as a rule, active = well fitted curve in the direction sought with a large enough effect; inconclusive = small, poorly fitted or top-dose-only effect, or another doubt; inactive = no such curve, though single readings can be large; an effect the other way counts as inactive or inconclusive.

SMILES	TDP1 cell noCPT	Gal4-VP16 FLuc	RORgamma inh	TDP1 cell CPT	TDP1 block
Cc1cc(N2CCOCC2)nc(N2CCOCC2)n1	-	-	-	-	-
N#CCCCN1C(=O)C(O)(CC(=O)c2ccc3c(c2)OCCO3)c2ccccc21 (centres undefined)	?	-	-	?	-
Cn1nccc1C(=O)N1CCCC(C(=O)c2cccc3ccccc23)C1 (centres undefined)	23.1µM	-	?	?	-
CCOC(=O)c1oc2ccccc2c1COC(=O)CNC(=O)c1ccccc1	-	-	-	-	-
Cc1ccc2c(c1)c1nnc(SCC(=O)Nc3cccc(Cl)c3C)nc1n2CC(=O)O	-	-	-	-	-
Cc1cc(C(=O)N/N=C\c2ccc(COc3ccc([N+](=O)[O-])cc3)o2)ccc1[N+](=O)[O-]	?	?	11µM	?	-
CC(=O)Nc1ccc(OCCCNC(=O)c2c(-c3ccccc3)noc2C)cc1	14.6µM	-	?	?	-
CCc1ccccc1N1C(=O)N(Cc2cccc(Cl)c2)c2ccccc2S1(=O)=O	?	.	.	?	-
COc1cc(/C=N/NC(=O)c2ccc(-c3ccccc3)cc2)cc(OC)c1OC	?	-	-	20.6µM	-
COc1cccc(CC(=O)Nc2nc3ccccc3[nH]2)c1	-	-[10 µM]	?	-	-
Cc1ccccc1C(=O)Oc1ccccc1C(=O)N1CCOCC1	-	-	-	-	-
C=CCN=c1scc(-c2ccccc2)n1/N=C/c1ccccn1	1.3µM	10µM	5.01µM	1.84µM	-
O=C(c1ccccc1)c1cc([N+](=O)[O-])ccc1N1CCOCC1	0.82µM	-	-	0.73µM	-
CCCn1cc(S(=O)(=O)c2ccccc2)c(=O)c2cc(F)c(N3CCCCCC3)cc21	18µM	.	.	26µM	-
Cc1cccc(C)c1NS(=O)(=O)c1ccc2c(c1)[C@H]1C=CC[C@H]1[C@@H](c1ccc(Cl)cc1)N2	13µM	.	.	16µM	.
Cc1ccc(C)c(CSc2c(C(C)C)cnc3c2c(=O)n(C)c(=O)n3C)c1	?	.	.	18µM	-
OCCNc1c2ccccc2nc2ccccc12	10.3µM	?	-	13µM	-
Cc1cc(C)c(NC(=O)CSc2nc3ccccc3c3nc(CCn4cncc4C)nn23)c(C)c1	15µM	.	.	13µM	-
CCc1cccc(NC(=O)CSc2ncc3c(n2)-c2ccccc2N(CC)S3(=O)=O)c1	-	.	.	-	-
CCCn1nc(C(=O)NC2CCCC2)c2ccccc2c1=O	?	.	.	-	-
CN(C)CCN(C(=O)c1ccc(S(=O)(=O)N(C)C)cc1)c1nc2cc3c(cc2s1)OCCO3	-	-	-	-	-
COc1cccc(C(c2nnnn2C(C)(C)C)N2CCN(C/C=C/c3ccccc3)CC2)c1OC (centres undefined)	16.4µM	.	.	?	.
O=C1CC(c2cccc(Cl)c2)c2cc3c(cc2N1)CCC3 (centres undefined)	2.91µM	?	?	4.61µM	-
COC(=O)c1c(NC(=O)c2ccccc2)sc(C(N)=O)c1C	?	-	-	-	-
CCOC(=O)N1CCC(NC(=O)c2ccc3c(c2)sc2nc(-c4ccccc4)cn23)CC1	9.2µM	-	?	15µM	-
SMILES	TDP1 cell noCPT	Gal4-VP16 FLuc	RORgamma inh	TDP1 cell CPT	TDP1 block
O=C(NCCc1nc2ccccc2n1Cc1ccc(F)cc1)c1ccco1	?	.	.	-	-
CCOC(=O)c1c(NC=O)sc2c1CCC2	-	-	-	-	-
CCOC(=O)N(C)c1c(CC)nc2c(OCc3ccc(F)c(F)c3)cccn12	20.6µM	.	.	?	.
ClCc1csc(-c2ccccc2Cl)n1	18µM	-	-	12µM	.
CN1CCN(C(=O)c2cc(=O)c3cc(Cl)ccc3o2)CC1	-	-	-	-	.
Cc1ccc(S(=O)(=O)N(C)C[C@@H]2OCCCC[C@@H](C)Oc3ccc(NS(=O)(=O)c4c(C)noc4C)cc3C(=O)N([C@H](C)CO)C[C@@H]2C)cc1	12µM	.	.	16µM	.
O=S(=O)(c1ccc(F)cc1)c1snnc1-c1ccccc1	2.91µM	?	?	4.11µM	-
CCOc1ccc(-n2nc(CO)c(C(=O)NCc3cccs3)n2)cc1	16µM	.	.	?	-
COc1cc2c(c3oc(-c4ccccc4)cc(=O)c13)C=CC(C)(C)O2	26µM	?	-	16µM	-
Cc1ccccc1NC(=O)CSc1nc2ccc(NC(=O)c3cccs3)cc2s1	20.6µM	.	.	?	-
CCOC(=O)c1ccc(N2C(=O)c3n[nH]c(-c4ccco4)c3C2c2ccc(C)cc2)cc1 (centres undefined)	10µM	.	.	26µM	-
COc1ccc(/C=C/C(=O)C2CC2)cc1COc1cccc(C)c1C	23µM	-	-	?	.
C[C@@H]1CCCCO[C@@H](CN(C)Cc2ccc3c(c2)OCO3)[C@@H](C)CN([C@H](C)CO)C(=O)c2cc(NS(=O)(=O)c3ccccc3)ccc2O1	10µM	.	.	18µM	.
O=C(Cn1c(-c2cccs2)cc2cc(F)ccc21)NCCCN1CCN(c2ccc(F)cc2)CC1	?	.	.	?	-
COc1ccc(/C=N\NC(=O)c2ccc([N+](=O)[O-])c(C)c2)cc1COc1ccccc1C(N)=O	-	-	-	-	-
Cc1cccc(C(C)(C)C)c1OCCCCN1CCCC1	23µM	-	-	?	-
CCOc1cc(C(=O)Nc2ccc(-c3nc4ccccc4s3)cc2Cl)cc(OCC)c1OCC	23µM	.	.	?	-
Cc1ccc(-n2ncc3c(SCc4cccc(C)c4)ncnc32)cc1	-	-	-	-	-
Cc1cccc(NC(=O)NCc2ccc3c(c2)OCO3)c1	.	?	?	.	-
COc1cccc(-c2ncc3ccccc3c2COC(=O)N2CCOCC2)c1	?	.	.	?	-
CCOC(=O)C1=C(C)N(CCCC(=O)O)C(=O)NC1c1cccc(OC)c1 (centres undefined)	-	.	.	-	.
ON=C1c2ccccc2-c2ccc(Br)cc21	23µM	.	.	29µM	.
O=C(COC(=O)c1ccco1)Nc1ccc2c(c1)OCCO2	-	-	-	-	-
Cc1ccc(NC(=S)NCC(O)c2ccccc2)c(C)c1 (centres undefined)	-	-	-	?	.
Cc1ccc(NC(=O)c2cc(S(=O)(=O)NCCC3=CCCCC3)ccc2F)cc1	?	?	?	?	-
CCCCNC(=O)/C=C/c1ccc(OC)c(Br)c1	-	-[0.365 µM]	-	-	-
COc1cccc(NC(=O)Cn2nnc(-c3ccccc3N)n2)c1	-	-	-[10 µM]	-	-
Cc1ccc(C)c(CSc2cn(CCNC(=O)c3cccs3)c3ccccc23)c1	23µM	.	.	?	-
